# Measured values from ChEMBL document CHEMBL1157539, “Thousands of chemical starting points for antimalarial lead identification” (Nature, 2010).
# Test system: Plasmodium falciparum
# Assay: GSK_TCMDC: Inhibition of Plasmodium falciparum Dd2 in whole red blood cells, using parasite LDH activity as an index of growth. Test compounds present at 2uM
# Assay type: functional
row,SMILES,Inhibition [%]
1,N#Cc1ccc(-c2ccc(OCC(O)CN3CCCN(C(=O)C(c4ccc5c(c4)OCO5)N4CCN(C/C=C/c5ccccc5)CC4)CC3)cc2)cc1 (stereo not given),77
2,COc1ccc(CNCc2ccc(F)cc2)cc1-c1ccc(OC)c(S(=O)(=O)NCCN2CCCC2)c1.O=C(O)C(F)(F)F,88
3,Cc1nc2ccc(NC(=O)Nc3ccnc4ccc(C(F)(F)F)cc34)cc2o1,24
4,COc1ccc(NC(=O)c2ccc(Br)c(C)c2)cc1N1CCN(Cc2ccccc2)CC1.O=C(O)C(=O)O,3
5,COc1ccc(C2CCC(NCCCCNC(=O)c3ccc(NC(=O)c4ccc(Cl)cc4)cc3)CC2)cc1 (stereo not given),7
6,Cc1[nH]c(C)c(-c2ccc(-c3ccc(C(F)(F)F)cc3C(F)(F)F)nc2)c(=O)c1Br,97
7,Cl.Nc1ncc(-c2ccccc2)cc1-c1nc2cc(Cl)c(F)cc2[nH]1,91
8,COC(=O)c1ccc2nc(-c3ccc(C(=O)NC4CCN(Cc5ccccc5)CC4)s3)[nH]c2c1,71
9,CCCCC1=CC2C(=O)C(C(=O)OC)=CN=C2C=C1OCc1ccccc1 (stereo not given),98
10,O=C(Nc1ccc(CCN2CCC(c3nc(COCC(F)(F)F)c(-c4ccccc4)o3)CC2)cc1)c1ccc(F)cc1,3
11,CCCCCCNC(=O)c1nn(CCN2CCC(N3CCCC3)CC2)cc1-c1ccc(Cl)c(Cl)c1,33
12,C=C(C)C1CC=C(CN2CCCC(n3ccc4cc(NC(=O)c5ccco5)ccc43)CC2)CC1 (stereo not given),95
13,CN(Cc1cccc(O)c1)C1CCCN(c2cc(NC(=O)c3ccc(F)cc3)ccn2)C1.O=C(O)C(F)(F)F (stereo not given),12
14,CCCCN(Cc1cnccc1-c1ccc(Br)cc1)c1ccc(C(O)(C(F)(F)F)C(F)(F)F)cc1.O=C(O)C(F)(F)F,45
15,Cc1c(N)ccc2[nH]c(-c3ccc(N)cc3)nc12,40
16,Cc1cc(I)ccc1Nc1nc2nonc2nc1Nc1ccc(I)cc1C,96
17,C/C=C/COc1ccc(-c2c(C)[nH]c(C)c(Cl)c2=O)cc1,97
18,O=C(NC1CCN(c2ccnc3cc(Cl)ccc23)C1)c1ccc(F)cc1F.O=C(O)C(F)(F)F (stereo not given),100
19,C#C[C@H]1O[C@@H](n2cnc3c(Nc4cc(Br)cc(C(F)(F)F)c4)ncnc32)[C@H](O)[C@@H]1O,56
20,CC(C)C[C@H]1C(=O)N[C@H](C2Cc3ccccc3C2)C(=O)N1[C@@H](C(=O)Nc1ccccc1OCc1ccccc1)c1ccc(F)cc1F,67

row,SMILES,Inhibition [%]
1,CCOc1ccc(C=CC(=O)Nc2ccc3nc(N4CCN(C)CC4)cc(C)c3c2)cc1OC,70
2,CCN(CCCN1CCCCC1)c1cc(C)nc(Nc2ccc(Br)cc2F)n1.O=C(O)C(F)(F)F,24
3,Cl.N=C(N)c1cc(Cl)cc(NC(=O)Nc2cc(Cl)cc(C(=N)N)c2)c1,92
4,Br.CC1(C)NC(N)=NC(=N)N1OCCCOc1ccc(N)cc1,95
5,CC(=O)C1=NN(c2ccc(Cl)cc2)C(c2cccs2)N1c1ccccc1 (stereo not given),70
6,O=C1Nc2ccccc2/C1=N/NC(=S)N1CCOCC1,75
7,O=C(O)C(F)(F)F.c1cc(CNCCc2ccncc2)cc(-c2ccc(-c3nc4ccccc4[nH]3)cc2)c1,97
8,CC(C)Oc1cc2c(cc1NS(=O)(=O)c1ccc(-c3ccc(Cl)cc3)cc1F)CCN(C)CC2.Cl,2
9,CN(C)CCN(Cc1ccc(-c2ccc(CNCCc3ccccc3)cc2)nc1)C(=O)CCC1CCCC1.O=C(O)C(F)(F)F,89
10,CC(=O)Nc1nc(C(=O)Nc2cccc(-c3ccc(-c4nc5cccc(C)c5[nH]4)cc3)c2)cs1,61
11,COc1cccc2cc(C(=O)N[C@@H](CC(C)C)C(=O)N[C@H](/C=N/NC(=O)c3ccccc3)Cc3c[nH]cn3)oc12,90
12,O=C(NCCCc1ccccc1)c1csc(C2CCCN(C(=O)c3ccc(O)c(-c4cccc5ccccc45)c3)C2)n1 (stereo not given),98
13,O=C(Nc1cc(F)cc(-c2cccnc2)c1)c1ccc2c(=O)n(Cc3ccccc3)cnc2c1,11
14,COc1ccc2c(=NN=Cc3cccc(Cl)c3)cc(C)[nH]c2c1,99
15,O=C(NCCc1cccc(Cl)c1Cl)c1cnc(N2CCN(c3ccncc3)CC2)c(Cl)c1.O=C(O)C(F)(F)F,99
16,Cc1nccc2c(NC(=O)N[C@@H]3CCN(c4ncc(C(F)(F)F)cc4Br)C3)cccc12.Cl,27
17,CC1(C)N=C(N)N=C(N)N1OCc1cc2ccccc2cc1CON1C(N)=NC(N)=NC1(C)C,51
18,Cc1c(F)cc(C(=O)NC2CC2)cc1-c1ccc2c(cnn2S(=O)(=O)c2ccc(C#N)cc2)c1,92
19,Br.CC1(C)NC(N)=NC(=N)N1OCCCOc1ccccc1N,95
20,Oc1ccc(Cl)cc1CN1CCCC(COC(c2ccc(F)cc2)c2ccc(F)cc2)C1 (stereo not given),100
